# Screening data: PubChem BioAssay, National Center for Advancing Translational Sciences (NCATS)
# a7 integrin act – qHTS for Activators of Integrin-Mediated Alleviation for Muscular Dystrophy. alpha7betagal myoblasts, beta-gal FDG fluorescence, 48 h. Potency, µM (doses to about 38.3 µM), for the others: at the highest dose activation, hits mostly activators. hit rate 0.064% among 350,000;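 note: potency is the fitted concentration of half-maximal effect; 100% = response of the positive control SU9516; nearly all actives have a fitted effect of over 60% in size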
#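 Alpha7betagal+/- myoblasts (passage 13) were plated 16-24 hr, then exposed to compounds (1:260 dilution of DMSO stock) for 48 hours at 37C. After MPER lysis, β-galactosidase reporter activity was read as FDG fluorescence (ex 480/em 540) after 30 minutes.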
# mIDH1 inhibitor – qHTS for Inhibitors of mutant isocitrate dehydrogenase 1 (IDH1): qHTS | hit rate 0.093% among 390,000 | Isocitrate dehydrogenase [NADP] cytoplasmic (Homo sapiens), O75874 | Potency, µM (top dose mostly 76.6 µM), for inactives: at the highest dose activity change, negative = inhibition, usual class: inhibitors | IDH1-R132H enzyme, NADPH consumption, diaphorase/resazurin fluorescence; note: potency is the fitted concentration of half-maximal effect; % is set by controls: 0 for no effect and ±100 for the full control effect; nearly all actives have a fitted effect of over 65% in size
#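 IDH1-R132H (0.5 ug/mL dispensed) in pH 7.5 Tris buffer was preincubated 30 min with compound, then given a substrate mix of 0.016 mM NADPH and 2 mM alpha-KG for 80 min at room temperature; remaining NADPH was read by diaphorase/resazurin fluorescence.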
# D3 ag – qHTS of D3 Dopamine Receptor Agonist: qHTS | D3R DiscoveRx beta-arrestin cells, luminescence, 90 min | max activation, % | hit rate 0.58% among 410,000 | D(3) dopamine receptor (Homo sapiens), P35462; in the data active = max activation above about 30%; note: 0% is about no effect
# Target sequence (P35462 whole entry, looked up): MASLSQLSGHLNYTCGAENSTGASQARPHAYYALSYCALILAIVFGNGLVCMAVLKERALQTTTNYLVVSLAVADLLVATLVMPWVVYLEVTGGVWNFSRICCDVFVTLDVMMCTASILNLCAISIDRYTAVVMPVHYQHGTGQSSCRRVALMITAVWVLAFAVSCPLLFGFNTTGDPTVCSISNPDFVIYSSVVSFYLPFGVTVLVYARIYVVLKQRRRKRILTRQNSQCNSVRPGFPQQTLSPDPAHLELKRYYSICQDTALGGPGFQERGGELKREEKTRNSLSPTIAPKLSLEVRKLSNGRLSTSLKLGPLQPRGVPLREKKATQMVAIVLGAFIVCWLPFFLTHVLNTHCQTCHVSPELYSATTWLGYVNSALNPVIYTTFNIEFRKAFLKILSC
#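 Cells at 1500/well, incubated overnight, then treated with pinned compounds (dopamine as control) for 90 min at 37 degrees C. DiscoveRx reagent added for 30 - 60 minutes at room temperature; luminescence read.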
# DRD3 antagonist – qHTS of D3 Dopamine Receptor Antagonist: qHTS. D(3) dopamine receptor (Homo sapiens), P35462. D3R cells, DiscoveRx beta-arrestin luminescence, antagonist mode; active compounds read low. max response, negative = inhibition, %. hit rate 2.5% among 360,000. AID 652054, 2013; in the data active = max response below about -50%; inconclusive = no clear call, values can overlap the other calls; note: % is set by controls: 0 for no effect and ±100 for the full control effect
#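 Cells expressing the human receptor were seeded at 1500 cells/well, incubated overnight at 37 degrees C in 5% CO2, then exposed to library compounds with dopamine controls for 90 minutes at 37 degrees C before luminescent detection.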
# B2AR arrestin – qHTS assay of beta-arrestin-biased ligands of beta2-adrenergic receptor. Beta-2 adrenergic receptor (Homo sapiens), P07550. beta-arrestin recruitment to beta2AR, cell-based reporter. Potency, µM (doses to about 46.1 µM), for the others: top-dose activation, actives largely listed as activators. hit rate 0.02% among 330,000. AID 492947, 2010;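 note: potency is the fitted concentration of half-maximal effect; 0% = DMSO controls and full agonism = EC100 isoproterenol or metaproterenol; nearly all actives have a fitted effect of over 65% in size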
# * = called active by the depositor; ? = inconclusive; . = no result shown; [ ] = remark or other dose. Compounds with a hit are over-represented: about 2.9% of the library has one in this group of screens. Unless noted, calls come from the whole dose curve; as a rule, active = well fitted curve in the direction sought with a large enough effect; inconclusive = small, poorly fitted or top-dose-only effect, or another doubt; inactive = no such curve, though single readings can be large; an effect the other way counts as inactive or inconclusive.
SMILES,a7 integrin act,mIDH1 inhibitor,D3 ag,DRD3 antagonist,B2AR arrestin
O=C(NCc1ccc(OC(F)(F)F)cc1)c1cccc2c1C(=O)c1ccc(N3CCCCC3)cc1S2(=O)=O,37%,7%,23,45,0%
CN1CC(=O)Nc2cc(C(=O)O)ccc21,.,8%,2,.,.
COc1ccc2cc3cc(C(=O)NC4CC4)sc3nc2c1,-1%,-3%,-4,-18,0%
COc1ccc(CN2CCN(C(=O)c3cccs3)CC2)c(OC)c1OC,-14%,0%,-13,-86*,0%
Cc1ccn2c(Nc3ccc4c(c3)OCO4)c(-c3ccccn3)nc2c1,-10%,3%,-17,-54*,0%
O=C(Nc1cc(S(=O)(=O)Nc2ccc(Cl)cc2)ccc1O)c1ccc(S(=O)(=O)N2CCCCCC2)cc1,-31%,-9%,-17,-50*,0%
OC1(c2ccc(F)cc2)CCN(Cc2nnnn2Cc2cccs2)CC1,7%,4%,-4,-86*,-1%
CSc1ccc(CN2CCSCC2)cc1,-12%,7%,-3,-16,0%
O=C(CNC(=O)c1ccccc1F)OCc1nc2ccccc2s1,-12%,-1%,5,16,0%
N#CC1=C(S)N(c2ccccc2)C(c2ccc(-c3cccc(Cl)c3)o2)NC1=O (configuration not stated),6%,41µM*,2,8,-1%
CCCCN(CC)CCNC(=O)CCC(=O)Nc1ccc2nc(N3CCN(C)CC3)cc(C)c2c1,3%,0%,1,-57*,-1%
CCC(=NN=C(CC)c1ccccc1O)c1ccccc1O,9%,7%,45*,27,.
COc1cc(C2C(C(=O)c3ccc(C)o3)=C(O)C(=O)N2Cc2ccccc2)ccc1O (configuration not stated),18%,-9%,-5,-22,0%
NC(=O)CSc1ncnc2c1oc1ccccc12,16%,-8%,-1,-22,-1%
O=C1C2CCCCN2C(=O)N1CCCN1CCN(c2cccc(C(F)(F)F)c2)CC1 (configuration not stated),-2%,9%,-14,-67*,.
CCN(CC)S(=O)(=O)c1cc([N+](=O)[O-])ccc1NNC(=O)Nc1ccc(Cl)c(Cl)c1,-65%,3%,-7,-84*,0%
O=[N+]([O-])c1c(Nc2ccc(O)cc2)cc(Cl)c2nonc12,-3%,-18%,-13,-161*,0%
COC(=O)c1ccc(NC(=O)C2CCN(c3ncnc4c3nc3n4CCCCC3)CC2)cc1,.,-1%,-3,.,.
CCOC(=O)c1cc(-c2ccc(C)cc2)n(CCC(=O)Nc2ccc(OC)c(OC)c2)c1C,.,-3%,4,.,.
CC(=O)OCC(=O)[C@@]12N=C(C)O[C@@H]1C[C@H]1[C@@H]3CCC4=CC(=O)C=C[C@]4(C)[C@H]3[C@@H](O)C[C@@]12C,.,.,-2,.,.
COC(=O)c1c(NS(=O)(=O)Cc2ccccc2)sc2c1CCCC2,-8%,3%,-6,-7,0%
CCOc1ccc(OC(=O)NC(c2ccccc2)C(Cl)(Cl)Cl)cc1 (configuration not stated),-2%,1%,1,-6,0%
CCn1c(NCc2cccc(Cl)c2)nc2ccccc21,.,-20%,-26,.,.
O=C(Nc1ccccc1)c1[nH]ncc1[N+](=O)[O-],-3%,3%,2,-63*,0%
C=CCn1c(SCC(=O)Nc2ccc3c(c2)OCO3)nnc1-c1cc(Br)ccc1O,-9%,-3%,-5,-51*,.
SMILES,a7 integrin act,mIDH1 inhibitor,D3 ag,DRD3 antagonist,B2AR arrestin
O=C1CCCCCC(=O)[C@H](O)C[C@H](c2ccccc2)O1,.,.,-1,0,.
S=c1nn[nH]c2ccccc12,-2%,-3%,85*,-20,.
Cc1cc(C)nc(SCCCNCc2c(F)cccc2Cl)n1,-29%,2%,-14,-7,0%
COc1cccc(C(=O)NC2CC3CCCC(C2)N3Cc2ccc(F)cc2)c1 (configuration not stated),3%,-4%,-12,-107*,.
OCC[C@@H]1C[C@H](O)[C@@H](O)[C@]2(OCc3ccc4ccccc4c32)O1,-6%,2%,2,-15,.
CN(Cc1nc2ccccc2c(=O)[nH]1)C(=O)COc1ccccc1Cc1ccccc1,-2%,-8%,-2,7,0%
CN(C)S(=O)(=O)c1cc(NC(=O)CN2CCN(c3ccccc3F)CC2)ccc1Cl,-37%,10%,49*,-7,0%
Cc1ncc(CN2CCC(n3nccc3NC(=O)c3ccccc3)CC2)s1,6%,2%,1,10,0%
O=C(N/N=C/c1cc(Br)cc(Br)c1O)c1cccc(S(=O)(=O)N2CCOCC2)c1,-13%,-1%,1,-18,0%
O=C(NNC(=O)C1COc2ccccc2O1)c1ccccc1O (configuration not stated),-18%,3%,32*,8,0%
O=C(c1ccccc1)c1nn(-c2ccccc2)c(=O)cc1C(F)(F)F,-47%,7%,4,15,-1%
CCc1ccccc1NC(=O)CC(=O)Nc1ccccc1CC,3%,7%,4,19,-1%
CCc1ccc(NCc2cc3c(C)nn(-c4ccccc4)c3[nH]c2=O)cc1,-6%,-1%,6,-28,0%
O=C(Cn1nc2c(cc1=O)CCCC2)Nc1ccccc1C(F)(F)F,.,0%,4,.,.
O=c1c(N=Nc2ccccc2)c[nH]n1-c1ccccc1,28%,18%,-19,-62*,.
Cc1nc2nc(N)nc(OCc3ccccc3)c2nc1C,22%,1%,8,-7,.
CCOC(=O)N1CCC(NCCNC(=O)c2ccc(F)cc2)CC1,5%,8%,-67,-16,0%
CC1CCC(C(C)C)C(OC(=O)Cn2c(-c3ccc(Cl)cc3)[n+](C)c3ccccc32)C1 (configuration not stated),-58%,0%,-26,?,-1%
COc1ccc(CCC(C)NC2CCCCCCC2)cc1 (configuration not stated),-17%,-1%,-11,-67*,0%
CCCCCCCCNS(=O)(=O)CCNCc1ccccc1OC,-19%,2%,-14,-51*,.
O=S(=O)(Nc1cccc(S(=O)(=O)N2CCCC2)c1)c1ccc(F)cc1,5%,2%,1,16,-2%
O=C1C2CCCCN2C(=O)N1CCCN1CCN(c2ccc(F)cc2)CC1 (configuration not stated),6%,2%,-21,-57*,0%
Cc1c(N=NC2=C(O)CCCC2=O)c(=O)n(-c2ccccc2)n1C,-25%,2%,-28,-83*,0%
CCN(CC)S(=O)(=O)c1ccc(-c2nnc(SCC(=O)N3CCOCC3)o2)cc1,-2%,14%,-7,-63*,-1%
CNCC[C@@H](Oc1ccccc1C)c1ccccc1,.,-3%,-57,-57*,.
